Screening data deposited in PubChem by several laboratories.
NSD2 HMT inh – inhibitors of human histone methyltransferase NSD2; 310,000 tested, 0.54% active; inhibition, % at 12.5 µM; NSD2 peptide methylation, AlphaScreen, 120 min; O96028; in the data active = inhibition above about 50%
NPR1 activator – GC-A (human) enzyme activation | 370,000 tested, 0.14% active | activation, % at 10 µM | P16066 | AID 1671463 | HEK293 GC-A cells, cGMP TR-FRET, EC30 ANP; 0% at EC30 ANP, 100% saturating ANP; in the data active = activation above about 40%
NPR2 activator – GC-B (human) receptor activation; activation, % at 10 µM; 370,000 tested, 0.11% active; HEK293-GC-B cells, CNP EC30, cGMP TR-FRET; 0% at EC30 CNP, 100% saturating CNP; P20594;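 active = activation at 10 µM reaching about 35% in either raw or pattern-adjusted values, limit read from the data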
Efflux pump inh – inhibitors of Candida antifungal efflux pumps expressed in yeast; S. cerevisiae Candida pump triplex, Nile Red efflux; inhibition, % at 10 µM; 330,000 tested, 0.44% active; AID 485275;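 active = plate passing quality check with inhibition over a set limit, or well fluorescence over plate mean plus 4 SD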;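 also: Nile Red retained in pooled yeast measured as flow cytometry median fluorescence; 0% = buffer negative control and 100% = Enniatin B positive control; higher means more Nile Red kept so more efflux inhibition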
V-ATPase pH – yeast V-ATPase proton transport regulation by pHLuorin; S. cerevisiae, pHLuorin cytosolic pH fluorescence; response, % at 10 µM; 350,000 tested, 0.37% active; AID 504577; in the data active = response mostly above about 7.3%, no sharp cut-off; inactive = mostly below about 5.4%; also: actives read high
Rce1 inhib – yeast Ras-converting enzyme inhibition; Q03530; yeast membranes, quenched prenylated peptide cleavage fluorescence; calls only; 290,000 tested, 0.27% active; AID 2563;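 active = fall in fluorescence gain of 50% or more versus controls, with final raw signal at or below 3038400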;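 also: plate controls were neutral control wells for no effect and wells lacking membranes for full effect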
Target sequence (Q03530 whole entry, looked up): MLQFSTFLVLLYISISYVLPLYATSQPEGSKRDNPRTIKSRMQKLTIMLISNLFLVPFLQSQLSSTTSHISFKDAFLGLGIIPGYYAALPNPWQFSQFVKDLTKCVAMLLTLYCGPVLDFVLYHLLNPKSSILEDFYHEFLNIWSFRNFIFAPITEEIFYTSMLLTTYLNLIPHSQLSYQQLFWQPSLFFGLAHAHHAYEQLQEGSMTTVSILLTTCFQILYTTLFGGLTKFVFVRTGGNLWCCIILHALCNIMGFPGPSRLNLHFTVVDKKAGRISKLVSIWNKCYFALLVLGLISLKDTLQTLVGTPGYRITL
Numbers without * were called inactive; i = inactive; · = no result shown; + = active, no number. A selection: hits, their analogues and other compounds. The true share with any hit is near 1.6%.

SMILES | NSD2 HMT inh | NPR1 activator | NPR2 activator | Efflux pump inh | V-ATPase pH | Rce1 inhib
COC(=O)c1ccc(C2c3[nH]c4ccccc4c3C[C@H]3C(=O)N(C4CC4)CC(=O)N23)cc1 (stereo not given in full) | 3 | 55* | 24 | 0 | 1 | i
COc1ccc(-c2sc3cc4c(cc3c2-c2ccc3c(c2)OCCO3)OCO4)cc1 | · | 0 | 0 | 0 | 7 | ·
C/C(=N/NC(=O)c1ccoc1C)c1cccs1 | -2 | 5 | 5 | · | · | ·
Cc1ccc(C2C(C#N)=C(N)Oc3cc(N)ccc32)cc1 (stereo not given) | -1 | 25 | 4 | 0 | 4 | i
CCOc1ccc(-n2c(SCC(=O)Nc3ccc(S(=O)(=O)Nc4cc(C)nc(C)n4)cc3)nnc2-c2cccc(C)c2)cc1 | 0 | -1 | 2 | · | · | ·
COC(=O)C1CN(Cc2cn(Cc3ccccc3)nn2)CCS(=O)(=O)N1Cc1ccc(OC)cc1 (stereo not given) | · | 1 | -2 | · | · | ·
CCOc1ccc(N(Cc2ccc(OC)cc2)C(=O)c2ccco2)cc1 | 2 | 0 | -2 | 0 | 5 | +
COc1ccc(-c2nc3cnccn3c2NCc2ccccc2)cc1SC1CCCCC1 | · | · | · | 0 | 0 | i
COc1ccc2c(c1)CCCN2C(=O)C1CCCN(S(=O)(=O)c2ccc(C)c(C)c2)C1 (stereo not given) | 0 | 4 | -7 | · | · | ·
COC(=O)C1CN(Cc2ccc(OC)cc2)CCS(=O)(=O)N1Cc1cn(Cc2ccc(OC)cc2)nn1 (stereo not given) | · | 1 | 5 | · | · | ·
CC(C)[C@H](NC(=O)c1ccccc1F)C(=O)OCC(=O)NC1CC1 | 0 | 2 | -2 | 0 | 20* | ·
CNC(=S)N/N=C/c1cn(Cc2c(F)cccc2Cl)c2ccccc12 | 1 | 29 | 31 | -13 | 0 | +
Cc1cc2cc(C(=O)N3CCc4c([nH]c5ccccc45)C3c3ccccn3)ccc2o1 (stereo not given) | 6 | 0 | 1 | 0 | -1 | +
O=C(O)CCCN1C(=O)/C(=C\c2ccco2)SC1=S | 101* | -1 | 4 | · | -2 | i
COc1ccc(Cn2c(C)nc3c(c2=O)c2nc4ccccc4nc2n3Cc2ccco2)cc1 | · | 28 | 28 | · | 3 | ·
COC(=O)[C@]12C[C@H](CC(=O)NCCc3ccccc3OC)C(=O)N(CCc3ccc(OC)c(OC)c3)C1=C[C@H](C1CCCC1)O[C@@H]2C | · | -3 | -2 | · | · | ·
CC12CCC(=O)N1C(C(=O)Nc1nc(-c3ccc(F)c(F)c3)cs1)CS2 (stereo not given) | 9 | 43* | 3 | 0 | -3 | i
CCNC(=S)N/N=C/c1cn(Cc2ccccc2F)c2ccccc12 | 13 | 41* | 44* | 0 | -1 | i
COc1ccc(C(=O)C2CCCN(C(=O)CSC)C2)cc1OC (stereo not given) | 0 | 4 | 6 | 0 | 8 | i
N#C/C(=C/c1ccc(O)c(O)c1)c1nc2ccccc2[nH]1 | 67* | -3 | -7 | 2.0* | 0 | i
COc1cc(-n2c(C)nc3cc(C(=O)N4CC(C)CC(C)C4)ccc32)cc(OC)c1OC (stereo not given) | -2 | 8 | 8 | · | · | ·
CCOC(=O)N1CCC(Nc2c(NCCN3CCN(Cc4ccccc4)CC3)c(=O)c2=O)CC1 | -1 | -4 | 1 | 0 | 14* | i
COc1ccc(NC(=O)c2cc(-c3cc(Cl)ccc3OC)n[nH]2)cc1OC | 1 | 45* | 53* | · | · | ·
CC(C)CCc1noc(CN(C)CCC2CCOCC2)n1 | · | 4 | 0 | 0 | -1 | i
CCCNC(=O)c1onc(CSc2ccccn2)c1C(=O)NCCC | · | 0 | 6 | 0 | 22* | i
COC(=O)C(O)(NC(=O)NC(C)=O)C(F)(F)F (stereo not given) | -1 | 7 | -2 | 0 | 14* | i
COC(=O)C1CN(CCO)CCS(=O)(=O)N1Cc1cn(Cc2cccc(Cl)c2)nn1 (stereo not given) | · | -1 | 2 | · | · | ·
Cc1cccc(OCCCN2C(=O)C(=O)c3cc(C)ccc32)c1 | 31 | -16 | -11 | 0 | 3 | +
Cc1ccc(Cc2c(-c3ccc(Cl)cc3)nc3cc(C)ccn23)cc1 | · | 36 | 48* | · | 2 | ·
